Measurements reported in PubChem BioAssay (NCI).
Compounds without any hit were thinned out: in the full panel of roughly 79,000, 15% have a hit. Calls of active or inactive are those of the source. Cut-off read from the data, not from the text of the source: active = growth inhibition above about 70%; inactive = the rest.

Test: NCI Yeast Anticancer Drug Screen. Data for the bub3 strain (AID 167)
Conditions: S. cerevisiae bub3 mutant strain, at 5.0 µM (retest, dose inferred, filed as 0.5), hits give high values
In short: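 Mutant yeast screening strain plus compound; vehicle-treated cultures serve as the 0% inhibition reference.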

| SMILES | growth inhibition |
| --- | --- |
| Oc1c(Br)cc(Cl)cc1Br | -6% (inactive) |
| COc1ccc(C2Oc3ccc(Cl)cc3C=C2[N+](=O)[O-])cc1OC (configuration not stated) | 88% (active) |
| COC(=O)C(=O)CC(=O)c1cccc(Cl)c1 | 13% (inactive) |
| O/N=C(/C[N+]12CN3CN(CN(C3)C1)C2)c1ccc(I)cc1 | 1% (inactive) |
| COc1cc(CCN=Cc2cc(Cl)cc(Cl)c2O)c([N+](=O)[O-])cc1OC | 51% (inactive) |
| COc1ccc2c(c1OC)C1=C(C2=O)c2cc3c(cc2CCN1)OCO3 | -15% (inactive) |
| CC(C)(C)[Si](C)(C)OCC1OC(n2cc(I)c(N)nc2=O)C(O[Si](C)(C)C(C)(C)C)C1O[Si](C)(C)C(C)(C)C (configuration not stated) | 9% (inactive) |
| O=S(=O)(Nc1ccccn1)c1ccc(NCc2c3ccccc3nc3cc(Cl)ccc23)cc1 | 8% (inactive) |
| OCc1ccc2c(c1)CC1(C2)Cc2cc3c(cc2C1O)CCC3 (configuration not stated) | 21% (inactive) |
| COc1cc(C(c2cc3c(cc2O)OCO3)N2CCOCC2)ccc1O (configuration not stated) | -4% (inactive) |
| CCCCCCCCCCCCCCSC(=N)N | 100% (active) |
| Cc1ccccc1NC(=S)Nc1ccccc1O | 20% (inactive) |
| c1cc2cc(Cc3ccc4[nH]ccc4c3)ccc2[nH]1 | 12% (inactive) |
| N=C(N)c1ccc(-c2ccc(-c3ccc(C(=N)N)cc3)o2)cc1 | 4% (inactive) |
| O=c1oc2c/c(=C\c3ccccc3)c(=O)c3cccc1c3-2 | -7% (inactive) |
| CCCCCCCC(=O)/C=C/c1ccc(C)cc1 | -61% (inactive) |
| COc1ccc(CCC2(C)OCCC(C)O2)cc1 (configuration not stated) | -3% (inactive) |
